Screening data from PubChem BioAssay.
HCMV inh – inhibitors of human cytomegalovirus; activity change, negative = inhibition, % at 57.5 µM; HFF cells, HCMV-luciferase reporter, 72 h; active compounds read low; 410,000 compounds, 4.5% hits; AID 1259415; in the data active means activity change below about -60%; inconclusive means no clear call, values can overlap the other calls; inactive means above about -39%
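Cell-based, HFFs, 1000 cells/well, 16 h 37C; cpds in DMSO + HCMV-luc, MOI 1 PFU/cell; 72 h 37C; OneGlo luminescence after 5 min RT; norm. to buffer vs Salinomycin 10uM.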
Vaccinia Venus – vaccinia inhibition (Venus reporter); Vaccinia virus Venus reporter expression, fluorescence; Potency, µM (series often up to 36.5 µM), for inactives: at the highest dose activity change, negative = inhibition, most hits filed as inhibitors; 330,000 compounds, 0.46% hits; AID 720580; calls by dose curve; tested in A549 cells; further: potency means the concentration at half of the fitted maximal effect; nearly all actives have a fitted effect of over 30% in size
Sm TGR inh – blocks Schistosoma mansoni thioredoxin glutathione reductase | purified TGR, DTNB reduction, TNB absorbance 405 nm | Potency, µM (doses to about 114 µM), inactives show at the highest dose activity change, negative = inhibition, usual class: inhibitors | 360,000 compounds, 3% hits | AID 485364; further: potency means the concentration at half of the fitted maximal effect; nearly all actives have a fitted effect of over 60% in size
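TGR 20 nM + NADPH 100 uM (dispensed conc.), cpd preinc 15 min RT; start with NADPH (500 uM addition) then DTNB (15 mM addition). Kinetic TNB absorbance, 405 nm filter. Four-parameter Hill fit across titration.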
FMDV inh – foot and mouth disease virus antiviral activity | FMDV antiviral cell-based qHTS | Potency, µM (titrated, usually from 57.9 µM), for inactives: at the highest dose activity change, negative = inhibition, actives largely listed as inhibitors | 410,000 compounds, 1.2% hits; calls by dose curve; tested in HEK293T cells; further: read-out not given here; potency means the concentration at half of the fitted maximal effect; nearly all actives have a fitted effect of over 45% in size
HCV inhibitor – blocks hepatitis C virus | Huh7.5.1 HCVcc-Cre infection, luciferase reporter, 44 h | Potency, µM (doses to about 41.8 µM), without a hit: at the top dose activity change, negative = inhibition, usual class: inhibitors | 340,000 compounds, 3.4% hits | AID 651820; further: potency means the concentration at half of the fitted maximal effect
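Infectious HCV cell culture screen: compound-treated cells (1,000/well, pre-plated 4 h) are infected with HCVcc-Cre at roughly 0.5 moi and grown 44 h. Infection is quantified by luciferase signal after 15 min substrate incubation at room temperature.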
VACV mCherry inh – inhibitors of vaccinia virus infection (mCherry reporter signal); 310,000 compounds, 0.63% hits; Potency, µM (doses to about 36.5 µM), inactives show at the highest dose activity change, negative = inhibition, hits mostly inhibitors; Vaccinia virus mCherry reporter infection, fluorescence; AID 720579; calls by dose curve; tested in A549 cells; further: potency means the concentration at half of the fitted maximal effect; nearly all actives have a fitted effect of over 35% in size
Active calls of the source: *; i = inactive; u = inconclusive; x = no result shown; [ ] = another dose, or the depositor's remark. A selection: hits, their analogues and other compounds. The true share with any hit is near 9.3%. Unless noted, the call rests on the fitted dose curve; in most records, active means well fitted curve in the direction sought with a large enough effect; inconclusive means small, poorly fitted or top-dose-only effect, or another doubt; inactive means no such curve, though single readings can be large; an effect the other way counts as inactive or inconclusive. On the % scale 0 is the no-effect control and ±100 the full control effect.

SMILES | HCMV inh | Vaccinia Venus | Sm TGR inh | FMDV inh | HCV inhibitor | VACV mCherry inh
Cc1cc(C(=O)OCC(N)=O)c(C)n1-c1ccccc1 | 70 | -12% | 1% | 21% | 0% | i
COc1cc2c(cc1NC(=O)c1cccc(F)c1)CCCC2 | 62 | -21% | 0% | -7% | u | -2%
CCOC(=O)C(C)Oc1cccc2c(=O)n(CC(=O)Nc3ccc(OC)cc3)ccc12 (configuration not stated) | 1 | -10% | x | -7% | x | -14%
Cc1ccc(CNC(=O)CN2c3cccc4cccc(c34)S2(=O)=O)cc1 | -1 | x | -15% | -15% | -18% | x
CCC(=O)n1nc(NCc2ccc(OC)c(OC)c2)nc1NCc1ccc(OC)c(OC)c1 | -27 | u | -3% | 18µM* | u | x
COc1cc(N=Nc2ccc(C)cc2S(N)(=O)=O)c(C)cc1N | 179 | -20% | x | 45% | 25µM* | u
COC(=O)c1ccccc1-c1ccc(/C=N/Nc2nc(N3CCCC3)nc(N3CCCC3)n2)o1 | -7 | -29% | -14% | 22µM* | 11µM* | -19%
Cc1ccc(C)c(OCC(=O)NNC(=O)CSC(=S)N2CCCC2)c1 | 4 | -6% | 5% | 1% | 16% | -8%
CCOC(=O)C(C)Sc1nc2c([nH]c3ccccc32)c(=O)n1C (configuration not stated) | 65 | -8% | 2% | x | 10µM* | 0%
CCC1CCCCN1CCCNC(=O)c1cn(CC)c2ccc(S(=O)(=O)N3CCc4ccccc4C3)cc2c1=O (configuration not stated) | -40 | -20% | 2% | 0% | 13µM* | i
O=[N+]([O-])c1ccc(Cl)c([N+](=O)[O-])c1 | -74* | -15% | 2.2µM* | u | u | u
COc1cccc(/C=C/C(=O)Nc2ccc(OC)nc2)c1 | -66* | -14% | -13% | 6% | 5% | -19%
CCOC(=O)c1ccc(NC(=O)C2CCCN(c3cnccn3)C2)cc1 (configuration not stated) | 0 | -6% | 70% | 1% | -9% | 0%
CCOc1cc(N2CCOCC2)c(OCC)cc1NC(=O)COC(=O)CCOc1ccc(C)cc1 | -11 | x | u | -11% | 6% | x
CCOC(=O)C1=CCN(S(=O)(=O)c2ccc(Cl)cc2)C1c1cccc(F)c1 (configuration not stated) | -27 | x | x | x | x | x
COc1c2occc2c(OC(C)=O)c2c(=O)cc(C)oc12 | -67* | -13% | -1% | -22% | -28% | -2%
CC(=O)Nc1cc(-c2ccc(F)cc2)cn2c(-c3ccc(F)cc3)cnc12 | -26 | -11% | x | -21% | x | 2%
CC(C)CCNc1nc(N)c([N+](=O)[O-])c(N2CCCCCC2)n1 | -94* | x | -2% | u | u | x
Cc1cc(C(=O)CSc2nc(N)cc(=O)[nH]2)c(C)n1CCc1ccc(F)cc1 | -82* | u | 0% | 16µM* | u | i[1.46 µM]
CC(=O)c1cc(NC(=O)c2ccc([N+](=O)[O-])cc2)c(=O)oc1C | -30 | 16% | 22µM* | 1% | 10% | 3%
CN(C(=O)CSc1nc2ccc(NC(=O)COc3ccc(F)cc3)cc2s1)c1ccccc1 | -70* | u | -2% | u | x | u
CC(C)C[C@@H](CN1CCCC1CN1C(=S)NC[C@@H]1Cc1ccc(O)cc1)N1C[C@H](Cc2ccc(O)cc2)N(CCc2ccccc2)C1=S (some centres not stated) | -95* | 10µM* | x | 0% | -52% | -3%
CCCCCCSc1nc(O)c(C2OC(=O)c3c2ccc(OC)c3OC)c(=O)n1-c1ccccc1 (configuration not stated) | -16 | -17% | 13µM* | u | 34% | x
Cc1ccc(C(=O)N[C@@H](C)CN2C3=NC[C@H](Cc4ccccc4)N3C[C@H]2Cc2ccc(O)cc2)cc1Br | x | 13µM* | u | -24% | -8% | u
CC1(c2ccc3ccccc3c2)NC(=O)N(CC(=O)Nc2cccc(S(=O)(=O)N3CCOCC3)c2)C1=O (configuration not stated) | u | -4% | -3% | 35µM* | 6% | -19%
SMILES | HCMV inh | Vaccinia Venus | Sm TGR inh | FMDV inh | HCV inhibitor | VACV mCherry inh
CC(=O)[C@@]1(O)CC[C@H]2[C@@H]3CCC4=CC(=O)CC[C@]4(C)[C@H]3CC[C@@]21C | 28 | -15% | -9% | u | 0%[8.37 µM] | i
Cc1ccc(F)c(S(=O)(=O)NC(=O)C2(C)CCN2C(=O)C/C=C/c2ccccc2)c1 (configuration not stated) | -25 | -12% | x | -5% | x | i
O=C1OCCN1C(=O)[C@H]1[C@H](c2ccc([N+](=O)[O-])cc2)C(c2ccc(F)cc2)=NN1c1ccccc1 | 1 | u | x | u | u | -28%
Cc1ccc(NC(=O)/C=C/c2ccco2)cc1S(=O)(=O)N1CCCCCC1 | -89* | x | x | 0% | 2.8µM* | x
Cc1ccc([N+](=O)[O-])cc1N=Nc1c(-c2ccc([N+](=O)[O-])cc2)[nH]n(C(N)=S)c1=O | x | x | -5% | 2.5µM* | 7.9µM* | x
CCCCN(Cc1ccco1)C(=O)C1CCCN(c2ncnc3c2nc2n3CCCCC2)C1 (configuration not stated) | -93* | -28% | -22% | -25% | u | u
CN(C)CCNc1nc2sc3c(c2c(=O)n1Cc1ccccc1)CCCCC3 | -20 | -9% | -5% | -7% | 11µM* | -9%
CCOC(=O)c1noc2ncn(CC(=O)Nc3cccc(C(F)(F)F)c3)c(=O)c12 | -8 | -2% | 3% | -11% | x | -3%
COc1ccc(C(=O)CC(=O)C(=O)Nc2cc(OC)c(OC)c(OC)c2)cc1 | 9 | x | -17% | -27% | -4% | x
CCOC(=O)C1=C[C@@H](C(C)(C)C)N(S(=O)(=O)c2ccccc2C)[C@H]1c1ccc(Cl)cc1 | -77* | 0% | x | u | x | 4%
Cc1ccc2nc(CN(C)C(=O)[C@H]3O[C@@H](n4ccc(=O)[nH]c4=O)[C@H](O)[C@@H]3O)[nH]c2c1 | 31 | 18% | x | -21% | x | 38%
CCC(=O)N(CCC(c1ccccc1)c1ccco1)Cc1cccs1 (configuration not stated) | u | -16% | 14µM* | 0% | u | -27%
O=C1C(c2ccc(F)cc2)N(CCc2ccccc2)C(=O)CN1C1CCCCC1 (configuration not stated) | 0 | -10% | 6% | 0% | x | -7%
O=Cc1cn(-c2ccccc2)nc1-c1cccnc1 | -12 | -12% | 14% | 17% | 10% | -19%
CNC(=S)NN(C)c1nc(C)cc(C)n1 | -18 | -10% | 0% | 0% | 35% | i
Cn1c(=O)n(C)c2cc([N+](=O)[O-])c(N3CCN(C(=O)c4ccccc4)CC3)cc21 | -35 | -3% | -32% | -13% | u | -14%
Cc1ccc(C(=O)N/C(=C/c2ccco2)C(=O)N2CCC(C)CC2)cc1 | 9 | 10% | 50µM* | 14% | 10% | -5%
CC(CCc1ccc(O)cc1)NC1c2ccccc2-c2ccccc21 (configuration not stated) | -11 | x | 7% | -3% | 11% | x
Nc1nc(F)cc(NCc2ccccc2)n1 | 49 | -13% | 6% | 8% | -3% | 0%
COC(=O)c1ccc(/C=N/OCC(=O)NCc2ccc(F)cc2)cc1 | -37 | -9% | 1% | -7% | u | -4%
O=C(NC1CCCCC1)c1ccc(CS(=O)Cc2ccccc2Cl)o1 (configuration not stated) | -3 | x | 45µM* | 17% | -11% | x
